In article PMC5540273 (PLoS ONE, 2017):

How the values were obtained:
Conditions in all cases: concentration: 1 μM, replicates: in singlicate; n = 1
TAOK2 = test system: TAOK2
TAOK3 = test system: TAOK3
TBK1 = test system: TBK1
TEC = test system: TEC
TESK1 = test system: TESK1
TGFBR1 = test system: TGFBR1
TGFBR2 = test system: TGFBR2
TIE1 = test system: TIE1
TIE2 = test system: T1, TIE2
T1 construct: gene TEK

TLK1 = test system: TLK1
TLK2 = test system: TLK2
TNIK = test system: TNIK
TNK1 = test system: TNK1
TNK2 = test system: TNK2
TNNI3K = test system: TNNI3K
TRKA = test system: T2, TRKA
T2 construct: gene NTRK1

TRKB = test system: TRKB
TRKC = test system: T3, TRKC
T3 construct: gene NTRK3

TRPM6 = test system: TRPM6
TSSK1B = test system: TSSK1B
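Further: KINOMEscan kinase panel screen.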

Structure (SMILES)	%Inh (TAOK2) [%]	%Inh (TAOK3) [%]	%Inh (TBK1) [%]	%Inh (TEC) [%]	%Inh (TESK1) [%]	%Inh (TGFBR1) [%]	%Inh (TGFBR2) [%]	%Inh (TIE1) [%]	%Inh (TIE2) [%]	%Inh (TLK1) [%]	%Inh (TLK2) [%]	%Inh (TNIK) [%]	%Inh (TNK1) [%]	%Inh (TNK2) [%]	%Inh (TNNI3K) [%]	%Inh (TRKA) [%]	%Inh (TRKB) [%]	%Inh (TRKC) [%]	%Inh (TRPM6) [%]	%Inh (TSSK1B) [%]
COc1ccc(COc2cc(-n3cnc4ccccc43)sc2C(N)=O)cc1 [GSK1024304]	0	0	0	12	20	0	0	11	0	0	0	51	8	3	0	0	0	19	4	0
O=C1NC(=O)C(N2CCc3ccccc32)=C1c1cccc(Cl)c1 [SB-408010]	0	0	0	0	30	0	1	0	12	10	0	0	0	0	0	12	0	0	21	22
COc1ccc(S(=O)(=O)NC2CCN(c3cc(C)nc(Nc4cccc(C#N)c4)n3)CC2)cc1.O=C(O)C(F)(F)F [GSK1653539]	0	0	11	10	5	0	0	0	0	8	0	0	0	8	0	7	0	0	0	0
CN1c2ccc(NCc3ccc(F)cc3)cc2-c2c(cnn2C)S1(=O)=O	26	0	0	0	14	2	16	8	0	13	0	38	35	0	2	0	0	2	0	0
NCC(NC(=O)c1cc(-c2cn[nH]c2)c(-c2ccnc3[nH]ccc23)s1)c1ccccc1.O=C(O)C(F)(F)F.O=C(O)C(F)(F)F (centres unmarked) [GSK1325775]	40	40	20	1	18	4	0	6	0	5	14	39	0	0	0	76	57	57	45	33
CCc1nc(-c2cccc(C)c2)c(-c2ccnc(NCc3ccccc3)c2)s1	0	0	13	9	0	2	0	13	0	22	0	24	0	0	0	0	0	0	0	22
Cl.Oc1cccc(Nc2ccnc3cc(-c4ccncc4)ccc23)c1 [GW494601]	0	0	9	1	16	76	99.5	50	48	0	9	86	72	16	33	68	11	25	0	0
Nc1nccc(-c2c(-c3ccc(F)cc3)ncn2C2CCN(CC(F)(F)F)CC2)n1 [SB-236560]	0	0	0	8	0	32	6	25	0	11	0	6	0	10	0	70	35	18	0	0
COc1ccc(CNC(=O)NC2CCN(c3ccnc(Nc4ccc(OC)cc4)n3)C2)cc1 (centres unmarked) [GSK1379727]	7	0	0	0	16	38	0	17	0	0	0	0	0	12	0	0	0	47	0	13
O=C(NCCNc1ccnc(Nc2ccc(F)cc2)n1)c1cc2ccccc2s1 [GSK1379874]	0	0	17	8	97.2	7	0	0	0	0	0	0	0	7	0	0	4	38	11	0
